Drawing on PubChem BioAssay, this text covers composite z-score and z-score for 16 molecules.

Experiment [1] concerns XIP peptide (Xip251-270) binding. In words: XIP fragment 251-270 binding compounds – biochemical, small-molecule microarray, fluorescence 635/667 nm, 0.1 µg/mL protein, primary screen (AID 1182). To be noted: fluorescent protein binding, 635 nm, higher = more signal, called active from +8 up or from −8 down.
For experiment [2], the system named is XIP peptide (Xip251-270). Nature of the experiment: compounds binding XIP fragment 251-270 – biochemical, small-molecule microarray, fluorescence 635/667 nm, 0.5 µg/mL protein, primary screen (AID 1183). The following applies: fluorescence 635 nm, higher = more signal.
Experiment [3] can be described thus: blood-stage malaria parasite viability loss – strain 3D7, DAPI fluorescence, 100 nL, primary screen (AID 1184).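 Also: parasites grown inside human red blood cells in medium with human serum.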 The following applies: P. falciparum 3D7 growth, 3 d, higher = more signal.
Experiment [4] has as its target Homeobox protein Hox-A13 (Mus musculus) (UniProt Q62424). Nature of the experiment: disruptors of Hoxa13 oligonucleotide interaction – biochemical, fluorescence polarization, labeled oligonucleotide, primary screen (AID 1185). To be noted: Hoxa13:DNA binding, 15 min, higher = more signal, called active from +8 up or from −8 down.
Experiment [5] is described as follows: blockers of DNA damage checkpoint Chk1 activation – imaging, HeLa, hydroxyurea, phospho-Chk1 antibody, percent positive cells, primary screen (AID 1186). To be noted: hydroxyurea-induced phospho-Chk1 immunofluorescence imaging, higher = more signal.
Experiment [6] in a line: blockers of DNA damage checkpoint Chk1 activation – imaging, HeLa, hydroxyurea, phospho-Chk1 nuclear intensity, primary screen (AID 1187). The following applies: hydroxyurea-induced phospho-Chk1 immunofluorescence imaging, higher = more signal.

Activity calls are given as the source filed them. Unless noted, no rule for the calls is given here.

Homeobox protein Hox-A13 (Mus musculus), sequence (Q62424 whole entry, looked up): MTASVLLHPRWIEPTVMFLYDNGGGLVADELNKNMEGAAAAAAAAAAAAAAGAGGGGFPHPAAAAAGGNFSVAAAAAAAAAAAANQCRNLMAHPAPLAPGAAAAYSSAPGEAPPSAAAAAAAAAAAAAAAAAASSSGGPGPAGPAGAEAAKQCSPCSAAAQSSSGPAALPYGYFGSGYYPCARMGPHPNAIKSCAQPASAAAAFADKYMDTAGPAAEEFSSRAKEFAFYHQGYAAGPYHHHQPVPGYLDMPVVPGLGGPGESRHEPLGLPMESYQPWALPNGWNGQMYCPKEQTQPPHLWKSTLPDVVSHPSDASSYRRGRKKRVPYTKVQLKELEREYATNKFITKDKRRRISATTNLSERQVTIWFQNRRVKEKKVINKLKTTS

Take `C=CC[C@@]1(C(=O)O)N=C(c2ccc(OCCCO)cc2)O[C@@H]1c1ccccc1CN=[N+]=[N-]`: the results for the composite z-score in experiment [1] and in experiment [2] were -0.207 (inactive) and 0.563, respectively. Moreover, the z-score was -1.34 in experiment [3], -6.29 (inactive) in experiment [4], -0.222 (inactive) in experiment [5] and -0.0145 (inactive) in experiment [6].
In the case of `COCCOC(=O)N1C(=O)[C@@]2(c3cc(C#CC4=CCCCC4)ccc31)[C@H](C(=O)N1CCN(c3ncccn3)CC1)[C@H]1C(=O)O[C@H](c3ccccc3)[C@H](c3ccccc3)N1[C@@H]2c1ccccc1OCCO`, the composite z-score in experiment [1] is 0.506 (inactive); in experiment [2], 0.59. Also, the z-score in experiment [3] is -2.32; in experiment [4], 2.82 (inactive); in experiment [5], -0.274 (inactive); in experiment [6], -0.475 (inactive).
As for `COCCOC(=O)N1C(=O)[C@@]2(c3cc(C#CC4(O)CCCCCC4)ccc31)[C@H](c1ccccc1OCCO)N1[C@H](c3ccccc3)[C@H](c3ccccc3)OC(=O)[C@H]1[C@@H]2C(=O)N1CCCCCCC1`, the figures for the composite z-score in experiment [1] and in experiment [2] were 1.86 (inactive) and 0.727, respectively. The z-score in experiment [3] is -1.93; in experiment [4], 3.98 (inactive); in experiment [5] it was -0.531 (inactive); in experiment [6] it was -0.561 (inactive).
As for `[N-]=[N+]=NCc1ccccc1C[C@]1(C(=O)O)COC(c2ccc(OCCCO)cc2)=N1`, the composite z-score is -0.4 (inactive) in experiment [1] and 0.264 in experiment [2]. Further, the z-score in experiment [3] was 1.24; in experiment [4], -3.85 (inactive); in experiment [5] it was 0.0203 (inactive); in experiment [6] it was -0.313 (inactive).
For `CN1C=C(C(=O)OCCS(C)(=O)=O)C(C(=O)OCCS(C)(=O)=O)=CC(CCCO)=CC1c1ccc(CN2CCCC2)cc1` (stereo unspecified), the composite z-score in experiment [1] is 0.629 (inactive); in experiment [2], 0.694. The z-score was -2.24 in experiment [3], -4.07 (inactive) in experiment [4], 0.266 (inactive) in experiment [5] and -0.0538 (inactive) in experiment [6].
With `O=C1c2ccccc2[C@@]2(Cc3ccccc3N(Cc3ccccc3)C2=O)[C@H](c2ccc(CO)cc2)N1Cc1ccccc1`, the composite z-score in experiment [1] is -0.348 (inactive); in experiment [2] it was -0.283. Further, the z-score in experiment [3] was 1.37; in experiment [4] it was -0.928 (inactive); in experiment [5] it was 0.306 (inactive); in experiment [6] it was 0.435 (inactive).
As to `CCCCC=C[C@@H](NC(=O)c1ccc(C(F)(F)F)cc1)c1ccccc1`, the composite z-score was 0.0581 (inactive) in experiment [1] and -0.11 in experiment [2]. Moreover, the z-score in experiment [3] was 0.185; in experiment [4], -3.7 (inactive); in experiment [5], -0.587 (inactive); in experiment [6], -1.16 (inactive).
For the molecule `O=C1C2C=CC(C(O)c3cccc(O)c3)N(Nc3ccccc3F)C2C(=O)N1c1ccccc1` (stereo unspecified), the composite z-score is 1.62 (inactive) in experiment [1] and 0.632 in experiment [2]. Also, the z-score in experiment [3] is -1.33; in experiment [4], -3.57 (inactive); in experiment [5], -0.388 (inactive); in experiment [6] it was -1.33 (inactive).
For the molecule `CN(C)CCCCNC(=O)[C@H]1C[C@H]2C(=O)NCC(=O)N2[C@H]1c1cccc(OCCO)c1`, the composite z-score in experiment [1] is 0.329 (inactive); in experiment [2], 0.129. The z-score in experiment [3] was 0.256; in experiment [4], -1.62 (inactive); in experiment [5], -0.46 (inactive); in experiment [6], -0.538 (inactive).
Regarding `COC(=O)[C@@]1(Cc2ccccc2)[C@@H]2[C@@H](CC(=O)[C@H]2CC(=O)C(=O)N(C)C)CN1C(=O)c1ccccc1`, the composite z-score in experiment [1] is -0.282 (inactive); in experiment [2] it was -0.0913. Also, the z-score in experiment [3] was -1.23; in experiment [4] it was -4.98 (inactive); in experiment [5], 0.273 (inactive); in experiment [6], 0.082 (inactive).
In the case of `COCCOC(=O)N1C(=O)[C@@]2(c3cc(C#CC4=CCCCC4)ccc31)[C@H](c1ccc(OCCO)cc1)N1[C@H](c3ccccc3)[C@H](c3ccccc3)OC(=O)[C@H]1[C@@H]2C(=O)N1CCCCCCC1`, the composite z-score in experiment [1] was 1.32 (inactive); in experiment [2], 0.822. The z-score is -2.06 in experiment [3], -15.2 (active) in experiment [4], -0.002 (inactive) in experiment [5] and 0.437 (inactive) in experiment [6].
In the case of `COc1cccc(C[C@H]2C[C@@H](CO[Si](C(C)C)(C(C)C)C(C)C)N3C(=O)[C@@]4(C(C)=O)O[C@@]23[C@@H]2C(=O)N(C)C(=O)[C@@H]24)c1`, the composite z-score in experiment [1] is 0.234 (inactive); in experiment [2], 0.61. Moreover, the z-score was -1.75 in experiment [3], -3.39 (inactive) in experiment [4], -0.365 (inactive) in experiment [5] and -0.482 (inactive) in experiment [6].
Consider `CC(C)[Si](C#CCCCC#N)(O[C@H](c1ccccc1)c1cn([C@H](C)c2ccccc2)nn1)C(C)C`, for which the composite z-score in experiment [1] is -0.301 (inactive); in experiment [2] it was 0.415. The z-score in experiment [3] is -0.133; in experiment [4] it was -0.445 (inactive); in experiment [5], -0.228 (inactive); in experiment [6] it was -0.174 (inactive).
Consider `COC(=O)c1ccc([C@H](NC(=O)c2ccccc2)[C@]2(C)C[C@H]2C2CCCCC2)cc1`, for which the composite z-score in experiment [1] was -0.317 (inactive); in experiment [2], -0.199. Besides, the z-score in experiment [3] is -0.631; in experiment [4], 3.23 (inactive); in experiment [5] it was -0.198 (inactive); in experiment [6], -0.123 (inactive).
For `CCCCC(O)C1C=CC2C(=O)N(C)C(=O)C2N1Nc1ccccc1` (stereo unspecified), the composite z-score is -0.141 (inactive) in experiment [1] and 0.0092 in experiment [2]. Besides, the z-score in experiment [3] is -0.286; in experiment [4], -4.23 (inactive); in experiment [5] it was 0.342 (inactive); in experiment [6], -0.0493 (inactive).
Regarding `C=CCNC(=O)[C@@H]1[C@H]2C(=O)O[C@H](c3ccccc3)[C@H](c3ccccc3)N2[C@H](c2ccc(O)cc2)[C@@]12C(=O)Nc1ccc(C#CC3(O)CCCCCC3)cc12`, the values for the composite z-score in experiment [1] and in experiment [2] were 0.237 (inactive) and -0.251, respectively. Also, the z-score in experiment [3] was 0.516; in experiment [4] it was -3.49 (inactive); in experiment [5] it was -0.326 (inactive); in experiment [6], -0.0283 (inactive).
